Here are results for 20 molecules from PubChem BioAssay (Tox21).

Molecules are shown by their SMILES. Values joined by “and” are separate entries in the source; they are usually repeats but may differ in a detail not shown here. Equal entries are not always repeated. Records with an inconclusive call do not appear. More than one record can exist for a structure, and the calls need not agree. Active and inactive are the calls of the source. Unless noted, the call rests on the fitted dose curve; in most records, active means well fitted curve in the direction sought with a large enough effect in the repeat runs; inconclusive means weak or mixed curves; inactive means no such curve, though single readings can be large; an effect the other way counts as inactive or inconclusive.

Assay [1] is described as follows: qHTS assay to identify small molecule antagonists of the glucocorticoid receptor (GR) signaling pathway - cell viability counter screen (AID 720693). Further: nearly all actives have a fitted effect of over 55% in size. Further: potency means the concentration at half of the fitted maximal effect. On the technique in general: In qHTS, concentration-response curves come from the screen itself.
Assay [2] in a line: qHTS assay for identifying genotoxic compounds that show differential cytotoxicity against isogenic chicken DT40 cell lines with known DNA damage response pathways - wild type cell line (AID 743012). Further: nearly all actives have a fitted effect of over 60% in size. Further: potency means the concentration at half of the fitted maximal effect. The essentials:
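Viability by ATP luminescence (CellTiter-Glo, 30 min RT) after 40 h compound treatment at 37 C/5% CO2, using 300 parental DNA repair-proficient DT40 cells per well.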

A short description of assay [3]: qHTS assay for identifying genotoxic compounds that show differential cytotoxicity against isogenic chicken DT40 cell lines with known DNA damage response pathways - Rev3 mutant cell line (AID 743014). Further: nearly all actives have a fitted effect of over 55% in size. Further: potency means the concentration at half of the fitted maximal effect.
Assay [4] in a line: qHTS assay for identifying genotoxic compounds that show differential cytotoxicity against isogenic chicken DT40 cell lines with known DNA damage response pathways - Rad54/Ku70 mutant cell line (AID 743015). Further: nearly all actives have a fitted effect of over 60% in size. Further: potency means the concentration at half of the fitted maximal effect.
Assay [5] in a line: qHTS assay to identify small molecule antagonists of the androgen receptor (AR) signaling pathway - cell viability counter screen (AID 743033; further: nearly all actives have a fitted effect of over 45% in size; further: potency means the concentration at half of the fitted maximal effect).
For assay [6], the target named is Androgen receptor (Homo sapiens) (UniProt P10275). The assay is described as follows: qHTS assay to identify small molecule antagonists of the androgen receptor (AR) signaling pathway (AID 743035; active means well fitted inhibition curve with a large enough effect in the signal ratio in the repeat runs, not every such curve was filed as active; the % refers to the signal ratio; further: potency means the concentration at half of the fitted maximal effect). The essentials:
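Antagonist mode: AR-bla HEK293 cells co-treated with test compounds and agonist R1881 for 16 h at 37C, 5% CO2. Beta-lactamase activity read as FRET fluorescence after 2 h room-temperature substrate loading.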

Assay [7] has the same target. The assay is described as follows: qHTS assay to identify small molecule agonists of the androgen receptor (AR) signaling pathway (AID 743036; active means well fitted activation curve with a large enough effect in the signal ratio in the repeat runs, with a control signal flat, not every such curve was filed as active; the % refers to the signal ratio). The essentials: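 HEK293 cells stably carrying a UAS-driven beta-lactamase reporter (GeneBLAzer AR-UAS-bla-GripTite) were plated at 2,000 cells/well, rested 4 h at 37C, then exposed to compounds in DMSO for 16 h. LiveBLAzer B/G FRET substrate was added for 2 h at room temperature; fluorescence read.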

Assay [8] shares this target. The assay is described as follows: qHTS assay to identify small molecule agonists of the androgen receptor (AR) signaling pathway using the MDA cell line (AID 743040; further: nearly all actives have a fitted effect of over 20% in size). The method in brief: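 Agonist activity is measured as luciferase luminescence in human MDA-kb2 cells whose MMTV reporter responds to both AR and GR. Compounds in DMSO incubate 16 h at 37C, 0% CO2, and ONE-Glo is read after 30 min.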

Assay [9] can be described thus: qHTS assay to identify small molecule antagonists of the androgen receptor (AR) signaling pathway using the MDA cell line - cell viability counter screen (AID 743041; further: nearly all actives have a fitted effect of over 45% in size; further: potency means the concentration at half of the fitted maximal effect). The essentials: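 qHTS viability read-out; MDA-kb2 AR-luc; R1881-stimulated; 16 h exposure at 37C, 0% CO2; CellTiter-Fluor, 30 min; fluorescence intensity.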
Assay [10] deals with Androgen receptor (Homo sapiens) (UniProt P10275). The assay is described as follows: qHTS assay to identify small molecule antagonists of the androgen receptor (AR) signaling pathway using the MDA cell line (AID 743042; further: nearly all actives have a fitted effect of over 55% in size; further: potency means the concentration at half of the fitted maximal effect). The essentials:
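MDA-kb2 cells (human breast carcinoma, stably carrying an MMTV-luciferase reporter responsive to AR and GR) were plated at 3,000 cells/well and preincubated 5 hr at 37C, then given compound plus R1881 agonist for 16 h. ONE-Glo luminescence was read.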

Sequence of Androgen receptor (Homo sapiens) (P10275 whole entry, looked up): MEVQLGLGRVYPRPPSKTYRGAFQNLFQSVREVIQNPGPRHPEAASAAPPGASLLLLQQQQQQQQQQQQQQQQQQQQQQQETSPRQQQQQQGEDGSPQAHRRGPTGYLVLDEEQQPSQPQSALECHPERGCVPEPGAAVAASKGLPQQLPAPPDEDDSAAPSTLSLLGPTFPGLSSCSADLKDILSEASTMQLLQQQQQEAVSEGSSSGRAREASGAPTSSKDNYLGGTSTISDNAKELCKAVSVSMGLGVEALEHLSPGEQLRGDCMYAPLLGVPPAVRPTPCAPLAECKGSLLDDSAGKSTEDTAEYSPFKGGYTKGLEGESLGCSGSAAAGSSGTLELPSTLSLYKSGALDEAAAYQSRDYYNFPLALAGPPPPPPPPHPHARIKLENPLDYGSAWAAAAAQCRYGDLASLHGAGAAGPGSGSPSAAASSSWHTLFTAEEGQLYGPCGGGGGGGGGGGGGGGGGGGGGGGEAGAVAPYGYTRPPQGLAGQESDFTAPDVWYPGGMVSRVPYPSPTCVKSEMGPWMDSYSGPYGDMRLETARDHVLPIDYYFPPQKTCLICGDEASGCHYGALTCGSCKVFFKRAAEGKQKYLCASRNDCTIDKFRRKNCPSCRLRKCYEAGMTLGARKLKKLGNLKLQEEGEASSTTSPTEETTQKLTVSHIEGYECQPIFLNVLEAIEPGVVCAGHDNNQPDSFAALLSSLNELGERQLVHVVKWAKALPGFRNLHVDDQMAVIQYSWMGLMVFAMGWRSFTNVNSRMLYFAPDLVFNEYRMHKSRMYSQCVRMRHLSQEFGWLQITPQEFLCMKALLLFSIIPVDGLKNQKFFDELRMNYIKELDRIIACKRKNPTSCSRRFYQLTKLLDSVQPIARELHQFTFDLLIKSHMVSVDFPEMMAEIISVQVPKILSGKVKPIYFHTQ

As for `CN[C@@H]1[C@@H](O[C@H]2O[C@H](CO)[C@@H](N)[C@H](O)[C@H]2O)O[C@H]2C[C@@H](N)[C@@H](O[C@H]3[C@H](O)[C@@H](O)[C@H](N)C[C@@H]3N)O[C@@H]2[C@@H]1O`, the Potency result in assay [1], in assay [2], in assay [3], in assay [4], in [5] and in [6] was “inactive” in each case. For the same molecule, the Potency result in assay [7], in assay [8], in assay [9] and in assay [10] was “inactive” in each case.
With `Cc1cc(F)ccc1-c1cc(N2CC[C@@H](O)[C@H]2CO)ncc1N(C)C(=O)C(C)(C)c1cc(C(F)(F)F)cc(C(F)(F)F)c1`, the Potency was 17.1 µM (active) in assay [1]; 12 µM (active) in assay [2]; 8.5 µM (active) in assay [3]; 10.7 µM (active) in assay [4]; 30.4 µM (active) in assay [5]; 15.3 µM (active) in assay [6]. Besides, the Potency in assay [10] was 33.8 µM (active). Also, the Potency entry in assay [8] is “inactive”.
With `CC[C@@H](C(=O)[C@@H](C)[C@@H](O)[C@H](C)CCc1ccc(C)c(O)c1C(=O)O)[C@H]1O[C@](CC)([C@H]2CC[C@](O)(CC)[C@H](C)O2)C[C@@H]1C`, the Potency in assay [1] is 23.9 µM (active); in assay [2] it was 5.96 µM (active); in [3] it was 4.73 µM (active); in [4], 6.68 µM (active); in assay [5] it was 6.74 µM (active); in [6], 15.1 µM (active). In addition, the Potency in assay [9] was 11.1 µM (active). The Potency result in [10] is “inactive”.
As to `CC(C)OC(=O)Nc1ccc2nc(-c3cscn3)[nH]c2c1`, the Potency result in assay [1], in assay [5], in assay [9] and in [10] was “inactive” each time. For the same molecule, the Potency is 1.68 µM (active) in assay [2], 1.88 µM (active) in assay [3], 2.37 µM (active) in assay [4] and 4.25 µM (active) in assay [6].
Regarding `O=C(O)c1cc2cc(Cc3cccnc3)ccc2o1`, the Potency result in assay [1], in [2], in [3], in assay [4], in assay [5] and in [9] was “inactive” each time.
Regarding `CO[C@H](C(=O)[C@@H](O)[C@@H](C)O)C1Cc2cc3cc(O[C@H]4C[C@@H](O[C@H]5C[C@@H](O)[C@H](O)[C@@H](C)O5)[C@@H](O)[C@@H](C)O4)c(C)c(O)c3c(O)c2C(=O)[C@H]1O[C@H]1C[C@@H](O[C@H]2C[C@@H](O[C@H]3C[C@](C)(O)[C@H](O)[C@@H](C)O3)[C@H](O)[C@@H](C)O2)[C@H](O)[C@@H](C)O1` (stereo partly specified), the Potency was 1.34 µM (active) in [1]; 94.4 nM (active) and 47.3 nM (active) in assay [2]; 84.1 nM (active) and 37.6 nM (active) in assay [3]; 75 nM (active) and 33.5 nM (active) in assay [4]; 473 nM (active) and 266 nM (active) in assay [10]. The Potency entry in assay [5], in [8] and in assay [9] was “inactive” throughout.
With `FC(F)(F)C(F)(F)C(F)(F)C(F)(F)C(F)(F)F`, the Potency entry in assay [1], in assay [2], in assay [3], in assay [4], in assay [5] and in [9] was “inactive” in each case.
With `NC[C@H]1O[C@H](O[C@H]2[C@H](O)[C@@H](O[C@H]3O[C@H](CO)[C@@H](O)[C@H](N)[C@H]3O)[C@H](N)C[C@@H]2N)[C@H](N)C[C@@H]1O`, the Potency result in assay [1], in assay [2], in assay [3], in assay [4], in [5] and in assay [9] was “inactive” each time.
With `CC(=O)Nc1ccc(OC(C)=O)cc1`, the Potency entry in assay [1], in [2], in assay [3], in assay [4], in assay [5] and in assay [9] was “inactive” each time.
On to `CCCC(CCC)C(=O)OC1C[C@H]2CC[C@@H](C1)[N+]2(C)C` (stereo partly specified), for which the Potency result in assay [1], in [2], in assay [4], in assay [5] and in [9] was “inactive” throughout. In addition, the Potency result in assay [3] is “inactive and 13.3 µM (active)”.
Regarding `C=C1[C@H](CO)[C@@H](O)C[C@@H]1n1cnc2c(=O)[nH]c(N)nc21`, the Potency entry in assay [1], in assay [5], in assay [7], in assay [9] and in [10] was “inactive” each time. Besides, the Potency was 0.0237 µM (active) in [2], 0.0237 µM (active) in [3] and 0.0335 µM (active) in [4].
As for `CC[N+](CC)(CC)CCC(O)(c1ccccc1)C1CCCCC1` (stereo unspecified), the Potency result in assay [1], in [2], in [3], in [4], in [5] and in assay [9] was “inactive” in each case.
Consider `O=C(O)/C=C/C(=O)Nc1ccc(S(=O)(=O)Nc2nccs2)cc1`, for which the Potency entry in assay [1], in assay [2], in assay [3], in assay [4], in assay [5] and in [9] was “inactive” throughout.
With `C/C=C/C1=C(C(=O)O)N2C(=O)[C@@H](NC(=O)[C@H](N)c3ccc(O)cc3)[C@H]2SC1`, the Potency result in [1], in [2], in [3], in assay [4], in assay [5] and in assay [6] was “inactive” each time. The Potency entry in assay [8], in assay [9] and in [10] was “inactive” in each case.
In the case of `C=N[C@@H](C(=O)N[C@@H]1C(=O)N2[C@@H]1SC(C)(C)[C@@H]2C(=O)O)c1ccccc1`, the Potency result in assay [1], in [2], in [3], in assay [4], in assay [5] and in [9] was “inactive” in each case.
Take `CO/N=C(\C(=O)N[C@@H]1C(=O)N2C(C(=O)O)=C(C[N+]3(C)CCCC3)CS[C@H]12)c1csc(N)n1`: the Potency result in assay [1], in [2], in assay [3], in assay [4], in [5] and in assay [6] was “inactive” throughout. Also, the Potency entry in assay [9] and in [10] was “inactive” in each case.
As for `NC(N)=NCC1COC2(CCCCC2)O1` (stereo unspecified), the Potency result in [1], in assay [2], in assay [3], in assay [4], in assay [5] and in [6] was “inactive” throughout. Moreover, the Potency entry in assay [9] and in assay [10] was “inactive” each time.
Consider `C=CCN1C(=O)C(CC(C)C)NC1=S` (stereo unspecified), for which the Potency result in assay [1], in [2], in assay [3], in assay [4], in assay [5] and in assay [9] was “inactive” in each case.
Turning to `O=C(CCCCCCCCc1cccnc1)N1CCC(C=C(c2ccccc2)c2ccccc2)CC1`, the Potency is 34.7 µM (active) in [1], 48.6 µM (active) in assay [2], 24.3 µM (active) in assay [3] and 24.3 µM (active) in [4]. Also, the Potency entry in assay [5], in [7], in assay [9] and in [10] was “inactive” in each case.
Regarding `COc1ccc([C@@H]2CC(=O)c3c(O)cc(O[C@@H]4O[C@H](CO[C@@H]5O[C@@H](C)[C@H](O)[C@@H](O)[C@H]5O)[C@@H](O)[C@H](O)[C@H]4O)cc3O2)cc1O`, the Potency result in [1], in assay [2], in assay [3], in assay [4], in [5] and in [7] was “inactive” throughout. For the same molecule, the Potency entry in [8], in assay [9] and in assay [10] was “inactive” each time.
